As a reminder, the AC50 is the midpoint of the concentration-response curve, whichever way the signal moves.

Molecules are shown by their SMILES. Calls of active or inactive are those of the source. How the source made its calls: active means hit-call score of the fitted dose curve at least 0.9, where 1 is the maximum; inactive means score below 0.9.

Read-out in assay [1]: Urokinase-type plasminogen activator receptor (uPAR), PLAUR (gene 5329)
In words: BSK_4H_uPAR: BioMAP Diversity Plus: 4H Assay for Urokinase-type plasminogen activator receptor (uPAR) Biomarker Activity (AID 2283030). The settings on record: primary human endothelial cells (HUVEC); actives raise or lower the signal. Put shortly: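 Primary human umbilical vein endothelial cells were exposed to chemical for 24 h before cell-surface uPAR was quantified by ELISA. Activity was fitted bidirectionally against the DMSO negative control baseline.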

Read-out in assay [2]: Vascular endothelial growth factor receptor 2 (Homo sapiens) (UniProt P35968)
In words: BSK_4H_VEGFRII: BioMAP Diversity Plus: 4H Assay for Vascular endothelial growth factor receptor 2 (VEGFR2) Biomarker Activity (AID 2283031). As to conditions: primary human endothelial cells (HUVEC); actives raise or lower the signal. Put shortly: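 Primary human umbilical vein endothelial cells in the BioMAP 4H system were dosed with test chemical, and 24 h later VEGFRII was measured by ELISA. Activity was fitted bidirectionally against DMSO as negative control and baseline.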

Read-out in assay [3]: Vascular cell adhesion molecule 1 (VCAM1), VCAM1 (gene 7412)
In words: BSK_4H_VCAM1: BioMAP Diversity Plus: 4H Assay for Vascular cell adhesion molecule 1 (VCAM1) Biomarker Activity (AID 2283033).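 On outcome: cell-surface VCAM-1 protein measured by ELISA.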 As to conditions: primary human endothelial cells (HUVEC); actives raise or lower the signal. Put shortly: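 HUVEC, 24 h post-dose; VCAM-1 by ELISA. Bidirectional curve fit vs DMSO baseline. Parallel SRB total-protein stain (0.1% SRB after 10% TCA fixation, 560 nm) for cytotoxicity.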

Read-out in assay [4]: Interferon-gamma inducible Protein 10 (IP10), CXCL10 (gene 3627)
In words: BSK_BE3C_IP10: BioMAP Diversity Plus: BE3C Assay for Interferon-gamma inducible Protein 10 (IP10) Biomarker Activity (AID 2283034). As to conditions: primary human bronchial epithelial cells; actives raise or lower the signal. The gist of the method:
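ELISA readout of IP-10 in BE3C system: primary human bronchial epithelial cells, 24 h post-dosing; bidirectional curve fit vs DMSO baseline.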

Read-out in assay [5]: Transforming growth factor beta 1 (TGFb1), TGFB1 (gene 7040)
In words: BSK_BE3C_TGFb1: BioMAP Diversity Plus: BE3C Assay for Transforming growth factor beta 1 (TGFb1) Biomarker Activity (AID 2283036;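 further: TGF-b1 protein level measured by ELISA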). The settings on record: primary human bronchial epithelial cells; actives raise or lower the signal. The gist of the method:
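Read-out: ELISA for TGF-b1 in primary human bronchial epithelial cultures, 24 h post-dose. Bidirectional curve fitting vs DMSO control; gain or loss of signal both scored.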

Read-out in assay [6]: Plasminogen activator inhibitor-1 (PAI1), SERPINE1 (gene 5054)
In words: BSK_BE3C_PAI1: BioMAP Diversity Plus: BE3C Assay for Plasminogen activator inhibitor-1 (PAI1) Biomarker Activity (AID 2283037). The settings on record: primary human bronchial epithelial cells; actives raise or lower the signal. Put shortly:
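ELISA read-out of PAI-1 from human bronchial epithelial primary cells, 24 h post-dosing; bidirectional curve fit vs DMSO baseline, gain or loss of signal scored.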

Read-out in assay [7]: urokinase plasminogen activator (uPA), PLAU (gene 5328)
As to the kind of experiment: BSK_BE3C_uPA: BioMAP Diversity Plus: BE3C Assay for urokinase plasminogen activator (uPA) Biomarker Activity (AID 2283038).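 Further: uPA protein level quantified by ELISA in cell cultures; uPA read one day after compound addition.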 The settings on record: primary human bronchial epithelial cells; actives raise or lower the signal. The gist of the method:
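Human primary bronchial epithelial cells were exposed to chemical for 24 h, then uPA levels were measured by ELISA. Responses were fitted bidirectionally against DMSO as negative control and baseline. Parallel SRB staining of total protein gauged overt cytotoxicity.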

Read-out in assay [8]: Urokinase-type plasminogen activator receptor (uPAR), PLAUR (gene 5329)
As to the kind of experiment: BSK_BE3C_uPAR: BioMAP Diversity Plus: BE3C Assay for Urokinase-type plasminogen activator receptor (uPAR) Biomarker Activity (AID 2283039).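 On outcome: cells exposed to compound for one day before measurement.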 As to conditions: primary human bronchial epithelial cells; actives raise or lower the signal. Put shortly:
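ELISA readout of uPAR on human lung primary bronchial epithelial cells, 24 h post-dosing. Bidirectional curve fit relative to DMSO vehicle baseline; gain or loss of signal both scored.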

Read-out in assay [9]: Interleukin-6 (IL6), IL6 (gene 3569)
In words: BSK_CASM3C_IL6: BioMAP Diversity Plus: CASM3C Assay for Interleukin-6 (IL6) Biomarker Activity for (AID 2283040). The settings on record: primary human coronary artery smooth muscle cells; actives raise or lower the signal.

Read-out in assay [10]: Tissue plasminogen activator (tPA), PLAT (gene 5327)
In words: BSK_BE3C_tPA: BioMAP Diversity Plus: BE3C Assay for Tissue plasminogen activator (tPA) Biomarker Activity (AID 2283041).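 Further: tPA level quantified by ELISA one day after compound addition.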 As to conditions: primary human bronchial epithelial cells; actives raise or lower the signal. Put shortly:
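ELISA read-out of tPA on human primary bronchial epithelial cells, 24 h post-dosing; bidirectional fit vs DMSO negative control/baseline.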

Read-out in assay [11]: Interleukin-8 (IL8), CXCL8 (gene 3576)
In words: BSK_CASM3C_IL8: BioMAP Diversity Plus: CASM3C Assay for Interleukin-8 (IL8) Biomarker Activity (AID 2283042).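 Further: IL-8 protein level quantified by ELISA.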 The settings on record: primary human coronary artery smooth muscle cells; actives raise or lower the signal.

Read-out in assay [12]: Human Leukocyte Antigen - DR isotype (HLADR), HLA-DRA (gene 3122)
As to the kind of experiment: BSK_CASM3C_HLADR: BioMAP Diversity Plus: CASM3C Assay for Human Leukocyte Antigen - DR isotype (HLADR) Biomarker Activity (AID 2283043).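 Further: cell-surface HLA-DR protein level quantified by ELISA.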 The settings on record: primary human coronary artery smooth muscle cells; actives raise or lower the signal.

Read-out in assay [13]: Macrophage colony-stimulating factor (MCSF), CSF1 (gene 1435)
In words: BSK_CASM3C_MCSF: BioMAP Diversity Plus: CASM3C Assay for Macrophage colony-stimulating factor (MCSF) Biomarker Activity (AID 2283044).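 Further: M-CSF protein amount quantified by ELISA after 24 h exposure.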 As to conditions: primary human coronary artery smooth muscle cells; actives raise or lower the signal.

Read-out in assay [14]: Low-density lipoprotein receptor (LDLR), LDLR (gene 3949)
In words: BSK_CASM3C_LDLR: BioMAP Diversity Plus: CASM3C Assay for Low-density lipoprotein receptor (LDLR) Biomarker Activity (AID 2283045).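 Further: LDLR protein level on the cell surface quantified by ELISA.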 The settings on record: primary human coronary artery smooth muscle cells; actives raise or lower the signal.

Read-out in assay [15]: Monocyte Chemoattractant Protein-1 (MCP1), CCL2 (gene 6347)
As to the kind of experiment: BSK_CASM3C_MCP1: BioMAP Diversity Plus: CASM3C Assay for Monocyte Chemoattractant Protein-1 (MCP1) Biomarker Activity (AID 2283046).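 Further: MCP-1 level quantified by ELISA 24 h after dosing.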 The settings on record: primary human coronary artery smooth muscle cells; actives raise or lower the signal.

Assay [16] in a line: BSK_CASM3C_Proliferation: Cell Proliferation Assessment in the BioMAP Diversity Plus: CASM3C Assay (AID 2283047).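 Further: sulforhodamine B total protein stain as relative cell number at 560 nm; sub-confluent cells exposed 48 h before staining; fitted both ways against DMSO so gain or loss of cell number.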 The settings on record: primary human coronary artery smooth muscle cells.
Read-out in assay [17]: Monokine induced gamma interferon (MIG), CXCL9 (gene 4283)
In words: BSK_CASM3C_MIG: BioMAP Diversity Plus: CASM3C Assay for Monokine induced gamma interferon (MIG) Biomarker Activity (AID 2283048). As to conditions: primary human coronary artery smooth muscle cells; actives raise or lower the signal.

Read-out in assay [18]: serum amyloid A (SAA), SAA1 (gene 6288)
As to the kind of experiment: BSK_CASM3C_SAA: BioMAP Diversity Plus: CASM3C Assay for serum amyloid A (SAA) Biomarker Activity (AID 2283049).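 Further: SAA protein level quantified by ELISA.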 The settings on record: primary human coronary artery smooth muscle cells; actives raise or lower the signal.

As for `O=C(Nc1ccccc1)Nc1ccnc(Cl)c1`, the result in [1], in [2], in assay [3], in assay [4], in [5] and in assay [6] was inactive. For the same molecule, the outcome in assay [7], in assay [9], in assay [10], in assay [12], in assay [13] and in assay [14] was inactive. Also, the result in assay [15], in assay [17] and in assay [18] was inactive. Besides, the AC50 in [8] is 0.807 µM (active); in [11] it was 13 µM (active); in [16] it was 28.6 µM (active).
Take `CCOC(=O)CC(SP(=S)(OC)OC)C(=O)OCC` (stereo not given): the result in assay [1], in assay [2], in assay [3], in [4], in assay [5] and in [6] was inactive. Moreover, the result in [7], in assay [8], in [9], in assay [10], in assay [11] and in [12] was inactive. Also, the result in [13], in assay [14], in [15], in assay [16], in assay [17] and in assay [18] was inactive.
Turning to `CCOc1cc(Oc2ccc(C(F)(F)F)cc2Cl)ccc1[N+](=O)[O-]`, the outcome in assay [1], in [2], in assay [3], in assay [4], in [5] and in assay [6] was inactive. In addition, the result in [7], in assay [8], in assay [9], in assay [10], in assay [11] and in assay [12] was inactive. Besides, the outcome in assay [13], in [14], in assay [15], in assay [17] and in assay [18] was inactive. The concentration at half-maximal activity (AC50) in assay [16] is 20 µM (active).
Consider `COP(N)(=O)SC` (stereo not given), for which the outcome in assay [1], in assay [3], in assay [4], in [5], in [6] and in assay [7] was inactive. Further, the outcome in assay [8], in [9], in assay [10], in assay [11], in assay [12] and in assay [13] was inactive. The outcome in assay [14], in assay [15], in assay [16], in assay [17] and in assay [18] was inactive.
With `N#Cc1cc(Br)c(O)c(Br)c1`, the AC50 in assay [1] was 16.9 µM (active); in assay [3], 32 µM (active); in assay [4] it was 23.5 µM (active); in [6] it was 12.8 µM (active). In addition, the result in assay [5], in assay [7], in assay [8], in [9], in assay [10] and in assay [11] was inactive. Moreover, the outcome in assay [12], in assay [13], in [14], in [15], in assay [16] and in assay [17] was inactive. Further, in assay [18], the result was inactive.
As for `COc1ccc(C(c2ccc(OC)cc2)C(Cl)(Cl)Cl)cc1`, the result in assay [1], in assay [5], in [7], in [8], in assay [10] and in assay [11] was inactive. For the same molecule, the result in assay [12], in [13], in [14], in assay [15], in assay [17] and in [18] was inactive. Moreover, the AC50 in [3] was 25.1 µM (active); in assay [4] it was 32.8 µM (active); in assay [6] it was 14.3 µM (active); in assay [9] it was 14 µM (active); in assay [16], 15.1 µM (active).
